Reference: PubChem BioAssay AID743279 (National Center for Advancing Translational Sciences (NCATS), 2014)
Out of some 360,000 compounds screened, about 17,000 (4.7%) were called active. Another 5% or so got no clear call; they are omitted. Rule as the data show it: active = activity change below about -50%; inconclusive = mostly about -30% to -49%; inactive = weaker than that. Only a selection was taken, and actives are over-represented in it overall.

assay: qHTS for Inhibitors of Inflammasome Signaling: IL-1-beta AlphaLISA Primary Screen; conditions: THP-1 LPS/ATP IL-1B secretion, 16 h; at 57.5 µM, stronger effect = lower value
In short: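 Secreted IL-1B measured by AlphaLISA bead assay after 16 h compound exposure of THP-1 cells; compounds (final up to 57.5 uM) added 1 h before LPS (250 ng/mL) and ATP (1.25 mM) stimulation; lower signal means less secretion.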
% is scaled to controls: 0 for no effect and ±100 for the full control effect.

Compound	activity change
Fc1ccc(Cn2nnnc2C(c2cccs2)N2CCCCCC2)cc1 (stereo unspecified)	-13.3% (inactive)
Cc1nc2nc(SCC(=O)NCc3ccco3)nn2c(C)c1Cc1ccccc1	-78.8% (active)
COc1ccc(Cl)cc1C(=O)NNC(=S)NC(=O)/C=C/c1ccco1	26.9% (inactive)
CCN1C(=O)[C@@H]2[C@@H]3CN(S(=O)(=O)c4ccccc4C)[C@@H](c4ccc(Cl)cc4)[C@@H]3C(=O)C[C@@H]2C1=O	-15.9% (inactive)
Clc1ccc(C[n+]2cc(-c3ccc(Cl)cc3)n3c2CCC3)cc1	-53.1% (active)
c1ccc(Cc2ccc(OCCn3ccnc3)cc2)cc1	-57.5% (active)
COc1ccccc1NC1=NC(c2ccc(Cl)cc2)N=C(N)N1 (stereo unspecified)	-13.3% (inactive)
O=C(O)C(c1cccs1)C1(O)CCCCC1 (stereo unspecified)	5.75% (inactive)
CC1(C)N=C(N)NC(Nc2ccc(Cl)cc2)=N1	-77.7% (active)
CC(C)NC(=O)/C(C#N)=C\c1ccc(N(C)C)c(Br)c1	-7.21% (inactive)
CCN(CC)CCNC(=O)c1ccc(NC(=O)c2c(F)cccc2Cl)cc1	-73.3% (active)
COc1ccc(NS(=O)(=O)c2ccc(O)c(C(=O)OCC(=O)NC3CCCCC3)c2)cc1	40.3% (inactive)
COC(C[C@H](O)CC(=O)[C@@H](C)OCc1ccccc1)OC	-16.6% (inactive)
CCCc1ccc(-c2csc(NC(=O)Cc3cccs3)n2)cc1	8.64% (inactive)
O=C(NCc1cccc(C(F)(F)F)c1)c1ccc2sc(COCCO)nc2c1	28.9% (inactive)
OCCc1ccc(NCCc2ccco2)cc1	-19.5% (inactive)
CCCN(CC(=O)Nc1ccccc1C)C(=O)c1ccc(OCC(=O)N2CCOCC2)c(OCC)c1	-6.14% (inactive)
COc1cccc(CNC(=O)[C@@H]2CCCN2C(=O)[C@@H]2CCCN2C(=O)c2ccccc2)c1	0% (inactive)
CCOC(=O)c1c(S(=O)(=O)NCC(=O)Nc2ccc(C)cc2)c(C)n(C)c1C	-6.41% (inactive)
COc1ccccc1C(=O)c1ccccc1C(=O)c1ccccc1	-7.51% (inactive)
Cc1nc2nc(C)c(CCC(=O)N3CCN(c4ccccc4)CC3)c(C)n2n1	-17.6% (inactive)
COc1ccc(-c2csc(Nc3cccc(C)n3)n2)cc1OC	-7.72% (inactive)
O=C(CNC(=O)c1cc(S(=O)(=O)N2CCOCC2)ccc1N1CCCC1)Nc1ccc(F)c(F)c1	-54% (active)

Compound	activity change
COc1ccc2nc(-c3ccccn3)ccc2c1	19.8% (inactive)
CC(C[N+](C)(C)C)OC(N)=O (stereo unspecified)	8.81% (inactive)
O=C(NC(Nc1nc2ccc([N+](=O)[O-])cc2s1)(C(F)(F)F)C(F)(F)F)c1ccccc1	-105% (active)
CCCCC(C(=O)OCC(=O)c1ccc(OC)cc1)N1C(=O)c2ccccc2C1=O (stereo unspecified)	-57.4% (active)
CCCCn1c(SCC(=O)NCC2CCCO2)nc2ccc(N3CCOCC3)cc2c1=O (stereo unspecified)	-7.71% (inactive)
O=C(c1c(F)cccc1Cl)N1CCN(c2ccccn2)CC1	-9.43% (inactive)
Cc1ccccc1S(=O)(=O)NC(=O)C1(C)CCN1C(=O)Cc1ccc(Cl)cc1Cl (stereo unspecified)	-18.4% (inactive)
CCOc1ccc(NS(=O)(=O)c2ccc(C(=O)NCC3CCCO3)cc2)cc1 (stereo unspecified)	8.79% (inactive)
CCCCCCN1C[C@H](O)[C@@H](n2cc(C3CC3)nn2)C[C@@H]1c1ccc(Cl)cc1	82% (inactive)
O=C(CCN1C(=O)c2ccccc2C1=O)NCCN1CCOCC1	-5.01% (inactive)
COc1cc(S(=O)(=O)N(Cc2cccs2)C2CC2)ccc1-n1cnnn1	0% (inactive)
CCNC(=O)C1CCCN(C(=O)c2cc(F)ccc2C)CC1 (stereo unspecified)	26.6% (inactive)
CC(OC(=O)CCC(=O)c1ccccc1)C(=O)Nc1ccc(F)cc1 (stereo unspecified)	9.85% (inactive)
N=C1C(c2nc3ccccc3s2)=C(O)CN1NC(=O)c1ccc([N+](=O)[O-])cc1	-90.6% (active)
CCOC(=O)/C(=N\Nc1ccccc1[N+](=O)[O-])c1csc(Nc2ccccc2)n1	1.73% (inactive)
Cc1nc(-c2ccccc2)sc1C(=O)/C=C/N(C)C	-11.9% (inactive)
CCc1nnc(NC(=O)c2ccco2)s1	10% (inactive)
CCOC(=O)C1(C)CCCN(C(=O)c2ccc(N(C)C)cc2)C1 (stereo unspecified)	9.68% (inactive)
Cc1cccc(-n2ncc(C#N)c2-n2cccc2)c1	28.7% (inactive)
COc1ccc(S(=O)(=O)N2CCCCC2)cc1C(=O)NC1CCS(=O)(=O)C1 (stereo unspecified)	-14.7% (inactive)
Cc1cc(OCCCCOc2ccc(C#N)cc2)ccc1[N+](=O)[O-]	0% (inactive)
CC(C)CN1CCC1(C)C(=O)Nc1ccc(OC(F)F)cc1 (stereo unspecified)	14.2% (inactive)
CS(=O)(=O)c1cccc(-c2ccc3nncn3c2)c1	11.3% (inactive)

Compound	activity change
CCOC(=O)c1cccc(NC(=O)c2ccc(F)cc2F)c1	13.7% (inactive)
Cc1noc(C)c1S(=O)(=O)N(C)C[C@H]1OCCCC[C@@H](C)Oc2ccc(NC(=O)CCCN(C)C)cc2C(=O)N([C@H](C)CO)C[C@@H]1C	19.6% (inactive)
COc1ccc(-c2ccc3c(c2)[C@@H]2C[C@H](N(C)S(=O)(=O)c4ccccc4)[C@H]([C@H](C)O)C(=O)N2CC3)cc1	-14.6% (inactive)
CN(C(=O)CN1C(=O)S/C(=C\c2ccccc2F)C1=O)C1CCS(=O)(=O)C1 (stereo unspecified)	-16.9% (inactive)
CC(C)Oc1ccc(C2NC(=O)NC2=O)cc1 (stereo unspecified)	10.2% (inactive)
CC1C(C)N(C(=O)CCl)c2ccccc2N1C(=O)CCl (stereo unspecified)	-101% (active)
CCc1noc(C)c1C(=O)NNC(=O)c1ccc(F)cc1	10.8% (inactive)
COC(=O)c1ccc(Oc2nc(NC(C)C)nc(SC)n2)cc1	19.1% (inactive)
Cc1cc(Br)ccc1NC(=O)CCCOc1cc(=O)n(C)c2ccccc12	-13.4% (inactive)
CC1=C(C(=O)N2CCOCC2)CC(CC(=O)NCc2cccs2)C(=O)N1CCCN1CCCC1=O (stereo unspecified)	2.1% (inactive)
O=C(Nc1ccncc1)c1c(F)cccc1F	-66.7% (active)
CC(C)(C)NC(=O)Cn1c(SCC(=O)Nc2nccs2)nc2ccccc21	-11.3% (inactive)
Cc1ccc2nc(NC(=O)CSc3nc(=O)n(CCCN(C)C)c4c3CCC4)sc2c1	-21.5% (inactive)
CCCCCCSc1ccc(-c2nc3ccc(Cl)cn3c2NCc2ccccc2)cc1	-8.09% (inactive)
O=C(N/N=C\c1ccc(Br)cc1)c1ccc(Cn2cccn2)o1	-3.71% (inactive)
CC1(C)OC(=O)C2=C(C[C@@H](C3CC3)O[C@H]2c2ccc(Cl)cc2)O1	6.02% (inactive)
COc1ccc(C(=O)Nc2ccc(F)cc2F)cc1	-11.8% (inactive)
CCCS(=O)(=O)NC(=O)C1(C)CCCN(C(=O)c2cc(C)on2)C1 (stereo unspecified)	19.3% (inactive)
CCCCCCSc1ccc([C@@H]2[C@H]3C(=O)N(CC)C(=O)[C@H]3[C@]3(C(=O)OC)CCCCN23)cc1	144% (inactive)
Cc1cccc(C)c1N1CCN(S(=O)(=O)N2CCCCC2)CC1	-53.3% (active)
CCc1noc(C)c1C(=O)OCC(=O)c1ccc(NC(=O)CC(C)C)cc1	1.82% (inactive)
N#CCCC(C#N)(c1cccnc1)N1CCOCC1 (stereo unspecified)	2.31% (inactive)
COc1cccc(OC)c1C(=O)N1CCN(Cc2ccccc2F)CC1	-14.9% (inactive)

Compound	activity change
COC1=CC(=O)OC(C)(c2ccccc2)C1 (stereo unspecified)	9.74% (inactive)
O=c1cc(CN2CCCCCCC2)c2c(ccc3ccccc32)o1	25.6% (inactive)
Cc1nn(-c2ccccc2)nc1C(=O)OCC(=O)N1CCCCC1C (stereo unspecified)	12% (inactive)
COc1ccc(CCNC(=O)c2ccc(NC(=O)CC3SC(N4CCCCC4)=NC3=O)cc2)cc1OC (stereo unspecified)	-53.6% (active)
Cc1cc(NC(=O)CCC(=O)N(c2ccccc2)C(C(=O)NC2CCCC2)c2ccncc2)no1 (stereo unspecified)	-1.05% (inactive)
O=C1OCC2=C1C(c1ccc(Cl)cc1)c1cc3c(cc1O2)OCO3 (stereo unspecified)	-0.909% (inactive)
CCOc1ccc(NC(=O)c2ccccc2NS(C)(=O)=O)cc1	-7.57% (inactive)
COc1cccc(NC(=O)CN(C)C(=O)CSCc2nc3scc(-c4cccs4)c3c(=O)[nH]2)c1	-57.4% (active)
COc1ccc(OC)c(/C=C/C(=O)c2ccc3c(c2)OCO3)c1	-97.2% (active)
Cc1ccc(S(=O)(=O)N2CCOCC2)cc1C(=O)Nc1ccccc1N1CCCC1	-1.43% (inactive)
C/C(=N/NC(=O)CC(=O)N/N=C(\C)c1ccc([N+](=O)[O-])cc1)c1ccc([N+](=O)[O-])cc1	26.9% (inactive)
Cc1noc(C)c1S(=O)(=O)N(C)C[C@H]1Oc2c(NC(=O)Nc3ccc4c(c3)OCO4)cccc2C(=O)N([C@H](C)CO)C[C@@H]1C	5.23% (inactive)
CCOc1ccc(NC(=O)c2nc(SCC)ncc2Cl)cc1	-0.255% (inactive)
O=C(NCC1CCN(Cc2ccccc2Cl)CC1)Nc1cccc(Cl)c1	-75% (active)
CCCCCc1c(-c2ccc(OC)c(OC)c2)ncn1CCc1ccccc1OC	-71.5% (active)
CCc1nc2c(OCc3ccc(C(=O)OC)cc3)cccn2c1N(C)C(=O)C(C)C	-12% (inactive)
CN(C)c1ccc(/C=C/C(=O)c2ccc(O)cc2)cc1[N+](=O)[O-]	-97.8% (active)
CCOC(=O)C1(Cc2ccccc2C(F)(F)F)CCN(C(=O)c2cc(C)n(C)n2)CC1	58% (inactive)
N#Cc1cc([N+](=O)[O-])ccc1NCC1CCCO1 (stereo unspecified)	16.2% (inactive)
O=C(CSc1ccccc1)Nc1ccc(C(=O)Nc2cccc(O)c2)cc1	3.28% (inactive)
COc1ccc(Cn2c(=O)oc3ccccc32)cc1	-4.96% (inactive)
COc1cc(Cn2c3ccc(NC(=O)CC(C)c4ccccc4)cc3c(=O)n2C)ccc1F (stereo unspecified)	-18% (inactive)
